Screens: PubChem BioAssay, National Center for Advancing Translational Sciences (NCATS)
Hits are enriched below; roughly 17% of the tested compounds scored in any of these assays.
S2 tox: Viability Counterscreen for Primary qHTS for Inhibitors of ATXN expression | S2 cells (HEK-293 line with an ATXN2-luciferase reporter) viability, CellTiter-Fluor protease fluorescence, 24 h | Potency, µM (highest dose often 56.7 µM), actives largely listed as cytotoxic | 400,000 compounds, 0.49% hits; also: nearly all actives have a fitted effect of over 40% in size
TDP1 cell noCPT: qHTS for Inhibitors of human tyrosyl-DNA phosphodiesterase 1 (TDP1): qHTS in cells in absence of CPT. DT40 Tdp1-/- hTDP1 cells, no CPT, ATP luminescence, 48 h. Potency, µM (series often up to 46.2 µM), for the others: top-dose activity change, negative = growth inhibition, usual class: inhibitors. 420,000 compounds, 15% hits. AID 686978, 2013; also: % is scaled to controls: 0 for no effect and ±100 for the full control effect; nearly all actives have a fitted effect of over 55% in size
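Chicken DT40 Tdp1-/- cells stably complemented with human TDP1 were seeded at 400 cells/well with DMSO in place of 20 nM camptothecin. After compound pinning, cells grew at least 48 hr at 37 °C; viability read by CellTiter-Glo luminescence.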
HepG2 viability: qHTS for Inhibitors of TGF-b: Cytotox Counterscreen; HepG2 CAGA-GFP viability, ATP luminescence, 18 h; Potency, µM (doses to about 46.1 µM), inactives show at the top dose activity change, negative = cytotoxicity, most hits filed as cytotoxic; 410,000 compounds, 0.76% hits; AID 588856, 2011
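CellTiter-Glo luminescence gave cytotoxicity after 18 hours at 37 degrees C. The cells were HepG2 CAGA-GFP in 1% FBS DMEM, stimulated with 500 pg/mL TGF-beta after compound addition. %Activity was normalised to no-cell wells (complete cell-killing) and DMSO (no toxicity), and curves were fitted and classified.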
ATXN2 expr inh: Primary qHTS for Inhibitors of ATXN expression | HEK-293 ATXN2-luciferase reporter, luminescence, 24 h | Potency, µM (doses to about 57 µM), for the others: at the highest dose activity change, negative = inhibition, hits mostly inhibitors | 360,000 compounds, 0.72% hits | AID 1745845, 2022; also: % is scaled to controls: 0 for no effect and ±100 for the full control effect; nearly all actives have a fitted effect of over 55% in size
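ATXN2-luciferase reporter cells (luciferase flanked by upstream and downstream ATXN2 gene portions) were treated 24 h at 37 °C with compounds at up to 57 uM. SteadyGlo luminescence gave expression; GF-AFC fluorescence gave viability.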
TGFb inhibitor: qHTS for Inhibitors of TGF-b | HepG2 CAGA-GFP TGF-b/SMAD3 reporter, GFP fluorescence, 18 h; TGF-beta stimulated, 500 pg/mL final | 410,000 compounds, 1.2% hits | Potency, µM (series often up to 46.1 µM), for inactives: top-dose activity, negative = inhibition, usual class: inhibitors; also: % is scaled to controls: 0 for no effect and ±100 for the full control effect; nearly all actives have a fitted effect of over 65% in size
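Using HEPG2 CAGA-GFP reporter cells at 1000 cells/well, we pinned test compounds, stimulated with recombinant TGF-beta (500 pg/mL final) and measured total well GFP after 18 h.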
TDP1 cell CPT: qHTS for Inhibitors of human tyrosyl-DNA phosphodiesterase 1 (TDP1): qHTS in cells in presence of CPT; Potency, µM (titrated, usually from 46.2 µM), without a hit: top-dose activity change, negative = growth inhibition, hits mostly inhibitors; chicken DT40 Tdp1-/-;hTDP1 cells + 20 nM CPT, ATP luminescence, 48 h; AID 686979, 2013; 420,000 compounds, 12% hits; also: % is scaled to controls: 0 for no effect and ±100 for the full control effect; nearly all actives have a fitted effect of over 55% in size
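Chicken DT40 Tdp1-/- cells stably complemented with human TDP1 were seeded at 400 cells/well in medium containing 20 nM camptothecin, exposed to pin-transferred compounds, and grown at 37 °C for at least 48 hr. Viability was read as ATP luminescence.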
An asterisk follows results filed as active; i = inactive; ? = inconclusive; / = no result given; [ ] = remark or other dose. Calls follow the shape of the dose curve; as a rule, active = well fitted curve in the direction sought with a large enough effect; inconclusive = small, poorly fitted or top-dose-only effect, or another doubt; inactive = no such curve, though single readings can be large; an effect the other way counts as inactive or inconclusive. Potency is read from the fitted curve at half-maximal effect.

SMILES	S2 tox	TDP1 cell noCPT	HepG2 viability	ATXN2 expr inh	TGFb inhibitor	TDP1 cell CPT
O=C(CSc1ncnc2c1cnn2-c1ccc(F)cc1)NC1CCCC1	i	21µM*	-2%	-12%	3%	18µM*
COc1ccc(CNc2ncncc2-c2ccc(C(=O)N(C)C)cc2)c(OC)c1	/	-16%	/	/	/	-23%
CC(C)(C)c1ccc(CC(=O)N2CCC2(C)C(=O)Nc2ccc3[nH]ncc3c2)cc1 (stereo not given)	?	9.2µM*	-26%	-31%	63%	15µM*
C=CCNC(=S)N1CCC(C(=O)c2ccc(Cl)cc2)CC1	?	?	-27%	/	-27%	16µM*
Cc1ccccc1-c1nnc(SCC(=O)N2CCCc3ccccc32)o1	?	?	-22%	3%	?	?
O=C(c1ccco1)N1CCc2[nH]nc(-c3ccccc3)c2C1	i	-10%	3%	/	1%	16%
CCc1ccc(NC(=O)c2ccc(F)c(S(=O)(=O)N3CCN(c4cc(C)ccc4C)CC3)c2)cc1	/	?	1%	/	0%	?
COc1ccc(NC(=O)C2(C)Cc3c(-c4ccc(N(C)C)cc4)ccnc3O2)cn1 (stereo not given)	i	9.2µM*	7%	-10%	5%	23µM*
Oc1cc(O)c(/C=C/c2ccnc3ccccc23)c(O)c1	/	-18%	4%	/	-1%	11%
O=C(CS(=O)(=O)c1ccc(F)cc1)NCc1ccccc1	i	-4%	15%	2%	9%	35%
COc1cccc(-c2nnc(NC(=O)c3ccc(S(=O)(=O)N4CCOCC4)cc3)o2)c1	i	12µM*	-4%	?	-23%	23µM*
c1ccc(-c2nc3ccccn3c2NCc2ccc3c(c2)OCO3)cc1	i	-29%	-25%	7%	-1%	-15%
CC(C)COC(=O)C(C#N)c1nc2ccccc2nc1N1CCN(Cc2ccccc2)CC1 (stereo not given)	i	?	-16%	-13%	-20%	?
Cc1ccc(C)c(N(C)C(=O)C2CCN(S(=O)(=O)c3cccc4nsnc34)CC2)c1	?	13µM*	-22%	?	?	16µM*
COc1ccc(O)c(/C=N\NC(=O)CCn2nnc3ccccc32)c1	?	23µM*	1%	?	?	?
CC(=O)Nc1ccc(/C=C/c2nc3ccccc3s2)cc1	/	11µM*	-33%	/	-21%	?
CCO[C@H]1OC(C(=O)N2CCN(Cc3ccc4c(c3)OCO4)CC2)=C[C@@H](C(C)(C)C)[C@@H]1CCCO	?	?	-36%	-21%	?	?
CC1(C)C=Cc2c(ccc3c2OC[C@H](c2ccc(O)cc2O)C3)O1	?	?	-97%	5%	?	13µM*
NC(=O)CC(NC(=O)c1ccccc1)c1ccc(NC2CCCCCCC2)c([N+](=O)[O-])c1 (stereo not given)	?	23µM*	-3%	?	-1%	23µM*
COc1cc2c(cc1OC)CN(CC(=O)Nc1ccccc1C(=O)NCc1ccccc1)CC2	i	15µM*	9%	15%	11%	29µM*
Cc1cccc(CN2C(=O)[C@@H]3Cc4c([nH]c5ccccc45)C(C)(C)N3C2=O)c1	?	/	-21%	?	?	/
CN(Cc1ccccc1)C(=O)c1cnc2n(c1=O)CCS2	i	-10%	2%	3%	17%	-29%
CCOC(=O)C1(C)NC(c2cccc(C)c2)C2C(=O)N(c3ccccc3)C(=O)C21 (stereo not given)	i	-8%	1%	/	11%	-6%
Cc1cnc(-n2ncc(C(=O)N[C@H]3CCCCNC3=O)c2C2CC2)nc1-c1cccs1	i	-18%	/	/	/	-22%
COc1ccc(N(CC(=O)NCCSc2ccccc2)S(=O)(=O)c2ccccc2)c(OC)c1	i	13µM*	-24%	-13%	?	?
SMILES	S2 tox	TDP1 cell noCPT	HepG2 viability	ATXN2 expr inh	TGFb inhibitor	TDP1 cell CPT
COc1ccc(-c2ccc(=O)n(CC(=O)Nc3ccccc3C(F)(F)F)n2)cc1	i	-12%	-23%	-8%	-3%	-9%
CCn1c(=O)c2cc(C(=O)NCCCN3CCN(C)CC3)sc2c2ccccc21	i	?	-9%	-5%	37%	16µM*
CCCN1Cc2cccc(C(=O)Nc3ccc(OC)cc3OC)c2C1=O	i	23µM*	-52%	-13%	21%	?
CCN(CC)S(=O)(=O)c1ccc(C(=O)Nc2nnc(CSC)o2)cc1	i	24%	1%	6%	3%	9%
CC(Oc1ccccc1)C(=O)Nc1nc(-c2ccncc2)cs1 (stereo not given)	i	-11%	-17%	3%	20%	?
NC(=S)N/N=C1\CCOc2ccc(Cl)cc21	/	?	-58%	/	8.9µM*	18µM*
C=CCNc1ncnc2c1ncn2[C@H]1CN(Cc2ccccc2)C[C@@H](COC(C)=O)O1	?	-23%	6%	12%	2%	?
CC(C)[C@H](NS(=O)(=O)c1ccccc1)C(=O)OCC(=O)N1N=C(c2ccc(Cl)cc2)CC1c1ccco1 (stereo not given in full)	i	13µM*	-11%	-16%	?	18µM*
N#Cc1ncc(-c2ccc3c(c2)OCCOCCOCCOCCOCCO3)nc1C#N	i	13µM*	4%	7%	11%	12µM*
Cc1ccc(C)c(Sc2ccc(S(=O)(=O)Nc3ccc(C(=O)O)cc3)cc2)c1	/	3%	-18%	/	?	-4%
O=C(COC(=O)c1ccc(Cl)nc1)NCCc1ccc(F)cc1	i	3%	-4%	-3%	0%	8%
CCN(Cc1ccccc1)Cc1c(O)ccc2c(=O)c(-c3ccccc3Cl)c(C(F)(F)F)oc12	i	?	-11%	-4%	11%	18µM*
Cc1nc(CN(C)C(=O)c2cc(COc3c(F)cccc3F)on2)cs1	?	?	-43%	18%	-2%	-20%
